From the supplement of paper PMC10849652
Targets with a hit are over-represented here; the source holds about 7,900 in all. About 0.6% of all pairs of compound and target were hits.

Columns and labels:
Test in all cases: log2 fold change, soluble protein after heating vs DMSO (PISA); higher = thermal stabilisation; K562 cells, 10 uM, 30 min; active = over 0.2 and 3.5 SD of the protein, either way, in both replicates (recomputed)
[1] = compound: C#Cc1cccc(Nc2ncnc3cc(OCCOC)c(OCCOC)cc23)c1 [erlotinib]
Outline: (§1)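 K562 cells at 2×10^6 cells/mL were given 10 μM compound for 30 min. Aliquots then went through 3 min of heating across 48°C-58°C, were pooled, and were extracted in PBS with 0.5% NP-40 at 4°C, and the supernatant after 21,000xg for 90 min was quantified by TMTpro 16plex LC-MS/MS with channel sums equalised. Thermal stability relative to control samples, from duplicates, is given as log2 fold change.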

[2] = compound: C/C(=N\NC(=O)C1=CC(=CC=C1)S(=O)(=O)N2CCOCC2)/C3=C(C=CC(=C3)Cl)O
Outline: as §1

[3] = compound: C1=CC(=C(C=C1Cl)C2=NC3=NC=CN=C3C(=N2)NC4=CC=NC=C4)F
Outline: as §1

[4] = compound: C1=CC(=CC=C1C2=NC3=C(N2)C=C(C=C3)C(=O)N)OC4=CC=C(C=C4)Cl
Outline: as §1

[5] = compound: C1=CC2=C(C=CC(=C2)/C=C\3/C(=O)NC(=NCC4=CC=CS4)S3)N=C1
Outline: as §1

[6] = compound: C1=CC2=NC=CN=C2C=C1/C=C/3\C(=O)NC(=O)S3
Outline: as §1

[7] = compound: C1=CC=C(C=C1)C2=NC(=C(N2)C3=CC=NC=C3)C4=CC(=C(C=C4)Cl)O
Outline: as §1

[8] = compound: C1=CC=C2C(=C1)C3=NNC4=CC=CC(=C43)C2=O
Outline: as §1

[9] = compound: C1CCN(C1)C(=O)NC2=CC=CC(=C2)NC3=NC=C(C(=N3)NCCC4=CN=CN4)Br
Outline: as §1

[10] = compound: C1CN(CCC1(CC2=CC=C(C=C2)Cl)N)C3=NC=NC4=C3C=CN4
Outline: as §1

Measured: log2 fold change

GAGE12F (UniProt P0CL80)
inactive: [1] -0.056 | [2] -0.061 | [3] 0.017 | [4] -0.035 | [5] 0.08 | [6] 0.025 | [7] -0.007 | [8] 0.011 | [9] -0.088 | [10] 0.052

GPAT4 (UniProt Q86UL3)
Sequence of UniProt Q86UL3 (Q86UL3 whole entry, looked up): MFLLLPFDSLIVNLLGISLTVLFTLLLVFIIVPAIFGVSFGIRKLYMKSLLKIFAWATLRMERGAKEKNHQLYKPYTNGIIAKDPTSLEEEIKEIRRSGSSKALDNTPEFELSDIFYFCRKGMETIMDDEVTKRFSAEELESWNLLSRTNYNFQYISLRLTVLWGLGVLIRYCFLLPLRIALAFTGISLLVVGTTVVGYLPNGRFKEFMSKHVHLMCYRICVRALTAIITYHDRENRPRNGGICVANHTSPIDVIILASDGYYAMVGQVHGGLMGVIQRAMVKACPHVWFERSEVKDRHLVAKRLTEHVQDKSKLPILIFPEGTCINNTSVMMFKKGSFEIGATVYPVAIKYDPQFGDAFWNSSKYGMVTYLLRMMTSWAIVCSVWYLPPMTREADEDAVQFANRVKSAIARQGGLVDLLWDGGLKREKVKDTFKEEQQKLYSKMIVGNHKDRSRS
inactive: [1] -0.017 | [2] -0.002 | [3] 0.06 | [4] -0.021 | [5] -0.016 | [6] -0.016 | [7] -0.01 | [8] 0.032 | [9] -0.087 | [10] 0.07

HECTD1 (UniProt Q9ULT8)
inactive: [1] 0.009 | [2] 0.127 | [3] -0.031 | [4] -0.003 | [5] 0.025 | [6] 0.087 | [7] -0.038 | [8] -0.035 | [9] -0.076 | [10] -0.204

FBXO7 (UniProt Q9Y3I1)
inactive: [1] 0.039 | [2] 0.033 | [3] 0.014 | [4] -0.055 | [5] 0.033 | [6] -0.038 | [7] 0.001 | [8] -0.014 | [9] 0.005 | [10] 0

HTATIP2 isoform 3 (UniProt Q9BUP3)
inactive: [1] 0.016 | [2] 0.112 | [3] 0.016 | [4] -0.02 | [5] -0.143 | [6] 0.005 | [7] 0.012 | [8] 0.033 | [9] -0.039 | [10] 0.005

GSTP1 (UniProt P09211)
inactive: [1] 0.021 | [2] 0.038 | [3] 0.013 | [4] -0.016 | [5] 0.041 | [6] 0.037 | [7] 0.014 | [8] 0.005 | [9] 0.021 | [10] 0.057

HS1BP3 (UniProt Q53T59)
inactive: [1] 0.008 | [2] 0.042 | [3] 0 | [4] -0.073 | [5] 0.147 | [6] -0.008 | [7] -0.032 | [8] -0.03

FERMT3 (UniProt Q86UX7)
Sequence of UniProt Q86UX7 (Q86UX7 whole entry, looked up): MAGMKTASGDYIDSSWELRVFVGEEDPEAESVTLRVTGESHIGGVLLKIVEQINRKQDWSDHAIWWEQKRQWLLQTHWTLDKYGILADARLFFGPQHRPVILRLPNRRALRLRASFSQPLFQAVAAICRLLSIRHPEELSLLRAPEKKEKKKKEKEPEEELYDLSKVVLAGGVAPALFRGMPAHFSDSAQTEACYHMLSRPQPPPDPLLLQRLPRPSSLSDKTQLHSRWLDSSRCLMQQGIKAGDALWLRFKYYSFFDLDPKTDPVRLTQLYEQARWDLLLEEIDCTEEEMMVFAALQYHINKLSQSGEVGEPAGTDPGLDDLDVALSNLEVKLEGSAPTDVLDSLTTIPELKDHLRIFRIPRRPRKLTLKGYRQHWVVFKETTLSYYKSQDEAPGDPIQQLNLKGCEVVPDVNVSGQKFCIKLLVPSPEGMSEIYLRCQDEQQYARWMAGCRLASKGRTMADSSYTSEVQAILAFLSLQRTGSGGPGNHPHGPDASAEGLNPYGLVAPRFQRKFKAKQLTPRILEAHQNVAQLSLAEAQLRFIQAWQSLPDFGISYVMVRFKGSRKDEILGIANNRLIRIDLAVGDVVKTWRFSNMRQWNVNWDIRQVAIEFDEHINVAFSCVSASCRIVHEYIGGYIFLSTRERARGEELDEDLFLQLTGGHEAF
inactive: [1] 0.019 | [2] 0.076 | [3] 0.091 | [4] -0.003 | [5] 0.028 | [6] 0.02 | [7] 0.011 | [8] 0.008 | [9] -0.006 | [10] 0.012

GPX4 (UniProt P36969)
inactive: [1] -0.021 | [2] 0.035 | [3] -0.012 | [4] 0.057 | [5] -0.007 | [6] 0.006 | [7] 0.142 | [8] -0.063 | [9] -0.036 | [10] 0.058

GSK3A (UniProt P49840)
inactive: [1] -0.02 | [2] 0.015 | [3] 0.01 | [4] 0.045 | [5] -0.001 | [6] -0.001 | [7] 0.18 | [8] 0.147 | [9] 0.131 | [10] 0.019

GLUD1 (UniProt P00367)
inactive: [1] 0.068 | [2] -0.009 | [3] 0.051 | [4] 0.026 | [5] 0.039 | [6] -0.018 | [7] -0.033 | [8] 0 | [9] 0.05 | [10] -0.027

HIP1R (UniProt O75146)
inactive: [1] 0.017 | [2] 0.034 | [3] 0.024 | [4] 0.005 | [5] 0.054 | [6] 0.013 | [7] 0.018 | [8] 0.033 | [9] -0.004 | [10] -0.005

GIGYF2 (UniProt Q6Y7W6)
Sequence of UniProt Q6Y7W6 (Q6Y7W6 whole entry, looked up): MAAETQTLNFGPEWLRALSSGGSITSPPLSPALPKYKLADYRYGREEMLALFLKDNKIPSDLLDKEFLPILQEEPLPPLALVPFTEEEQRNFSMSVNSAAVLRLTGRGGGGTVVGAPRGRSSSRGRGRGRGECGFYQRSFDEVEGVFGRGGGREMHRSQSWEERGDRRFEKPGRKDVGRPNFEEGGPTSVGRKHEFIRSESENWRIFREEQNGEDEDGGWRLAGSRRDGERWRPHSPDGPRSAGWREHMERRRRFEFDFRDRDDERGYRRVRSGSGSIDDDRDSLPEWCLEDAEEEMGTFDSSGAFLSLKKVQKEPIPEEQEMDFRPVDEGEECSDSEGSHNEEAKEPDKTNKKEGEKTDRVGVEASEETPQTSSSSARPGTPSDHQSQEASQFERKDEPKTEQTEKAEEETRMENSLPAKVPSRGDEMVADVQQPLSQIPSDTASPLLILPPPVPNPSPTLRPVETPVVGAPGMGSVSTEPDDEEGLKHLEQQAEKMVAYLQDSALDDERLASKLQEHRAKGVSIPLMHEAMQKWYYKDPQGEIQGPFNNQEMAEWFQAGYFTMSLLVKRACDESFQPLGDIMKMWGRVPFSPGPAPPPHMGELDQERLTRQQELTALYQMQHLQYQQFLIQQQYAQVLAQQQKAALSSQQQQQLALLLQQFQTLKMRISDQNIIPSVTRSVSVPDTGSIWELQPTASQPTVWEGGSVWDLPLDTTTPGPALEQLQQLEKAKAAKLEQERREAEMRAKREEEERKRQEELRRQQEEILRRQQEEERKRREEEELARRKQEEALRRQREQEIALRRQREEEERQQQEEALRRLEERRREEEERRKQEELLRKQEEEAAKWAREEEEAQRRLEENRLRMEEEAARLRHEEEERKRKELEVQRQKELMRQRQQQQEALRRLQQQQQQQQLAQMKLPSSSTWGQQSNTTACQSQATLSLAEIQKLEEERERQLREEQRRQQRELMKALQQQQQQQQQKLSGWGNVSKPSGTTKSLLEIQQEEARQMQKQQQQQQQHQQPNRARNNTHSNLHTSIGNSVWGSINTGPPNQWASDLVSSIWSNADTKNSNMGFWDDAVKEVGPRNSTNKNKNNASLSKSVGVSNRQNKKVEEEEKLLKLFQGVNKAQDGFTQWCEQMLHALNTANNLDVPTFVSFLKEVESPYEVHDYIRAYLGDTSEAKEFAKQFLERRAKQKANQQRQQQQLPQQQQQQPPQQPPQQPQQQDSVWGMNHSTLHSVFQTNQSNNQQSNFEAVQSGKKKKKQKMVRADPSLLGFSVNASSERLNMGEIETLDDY
inactive: [1] 0.062 | [2] 0.081 | [3] -0.022 | [4] -0.03 | [5] 0.05 | [6] 0.014 | [7] 0.009 | [8] 0.025 | [9] -0.039 | [10] -0.025

FKBP3 (UniProt Q00688)
inactive: [1] -0.001 | [2] 0.014 | [3] 0.061 | [4] -0.012 | [5] 0.013 | [6] -0.004 | [7] -0.028 | [8] -0.001 | [9] -0.007 | [10] -0.017

FDFT1 (UniProt P37268)
Sequence of UniProt P37268 (P37268 whole entry, looked up): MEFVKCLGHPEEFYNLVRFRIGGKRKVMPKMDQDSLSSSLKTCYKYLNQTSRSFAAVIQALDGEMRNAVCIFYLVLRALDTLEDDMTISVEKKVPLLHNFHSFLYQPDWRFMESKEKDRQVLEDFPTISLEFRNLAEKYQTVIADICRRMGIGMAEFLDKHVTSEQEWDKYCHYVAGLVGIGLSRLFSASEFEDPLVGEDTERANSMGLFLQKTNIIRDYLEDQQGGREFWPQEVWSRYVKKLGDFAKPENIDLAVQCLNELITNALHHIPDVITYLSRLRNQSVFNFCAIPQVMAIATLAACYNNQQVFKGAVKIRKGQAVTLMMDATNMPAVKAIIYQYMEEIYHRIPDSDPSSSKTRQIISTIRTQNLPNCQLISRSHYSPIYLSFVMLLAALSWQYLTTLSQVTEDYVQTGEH
inactive: [1] 0.126 | [2] -0.026 | [3] -0.01 | [4] 0.037 | [5] 0.209 | [6] 0 | [7] 0.011 | [8] 0.144 | [9] -0.039 | [10] 0.059

FBXO42 (UniProt Q6P3S6)
inactive: [1] 0.026 | [2] -0.006 | [3] -0.002 | [4] 0.025 | [5] 0.025 | [6] 0.055 | [7] 0.051 | [8] -0.006 | [9] -0.05 | [10] -0.024

IFI30 (UniProt P13284)
inactive: [1] 0.061 | [2] 0.018 | [3] -0.084 | [4] 0.012 | [5] -0.089 | [6] 0.026 | [7] 0.067 | [8] 0.009 | [9] -0.004 | [10] 0.026

GMEB1 (UniProt Q9Y692)
inactive: [1] 0.106 | [2] 0.071 | [3] 0.012 | [4] -0.005 | [5] -0.006 | [6] 0.009 | [7] -0.027 | [8] -0.089 | [9] 0.004 | [10] 0.036

GLS (UniProt O94925)
Sequence of UniProt O94925 (O94925 whole entry, looked up): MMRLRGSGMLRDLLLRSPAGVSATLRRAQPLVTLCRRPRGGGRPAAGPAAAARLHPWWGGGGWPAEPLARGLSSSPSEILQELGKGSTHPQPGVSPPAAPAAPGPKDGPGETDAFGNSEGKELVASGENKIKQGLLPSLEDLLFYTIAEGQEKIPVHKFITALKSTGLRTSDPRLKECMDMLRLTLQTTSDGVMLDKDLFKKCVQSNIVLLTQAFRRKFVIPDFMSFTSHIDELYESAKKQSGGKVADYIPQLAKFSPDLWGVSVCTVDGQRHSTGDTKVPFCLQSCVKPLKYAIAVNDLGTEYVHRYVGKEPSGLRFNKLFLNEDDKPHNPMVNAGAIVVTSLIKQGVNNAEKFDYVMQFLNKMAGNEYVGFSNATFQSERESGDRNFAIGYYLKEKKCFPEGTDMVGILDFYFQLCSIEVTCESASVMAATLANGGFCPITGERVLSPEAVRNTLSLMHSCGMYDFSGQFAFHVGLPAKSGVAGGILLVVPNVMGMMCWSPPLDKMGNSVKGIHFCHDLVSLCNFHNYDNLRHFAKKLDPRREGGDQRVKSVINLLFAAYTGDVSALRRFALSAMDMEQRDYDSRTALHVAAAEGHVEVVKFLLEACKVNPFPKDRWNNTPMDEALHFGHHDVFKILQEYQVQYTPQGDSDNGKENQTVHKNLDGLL
inactive: [1] 0.003 | [2] 0.105 | [3] 0.174 | [4] -0.107 | [5] -0.043 | [6] 0.14 | [7] 0.034 | [8] -0.023 | [9] -0.091 | [10] -0.03

ICMT (UniProt O60725)
Sequence of UniProt O60725 (O60725 whole entry, looked up): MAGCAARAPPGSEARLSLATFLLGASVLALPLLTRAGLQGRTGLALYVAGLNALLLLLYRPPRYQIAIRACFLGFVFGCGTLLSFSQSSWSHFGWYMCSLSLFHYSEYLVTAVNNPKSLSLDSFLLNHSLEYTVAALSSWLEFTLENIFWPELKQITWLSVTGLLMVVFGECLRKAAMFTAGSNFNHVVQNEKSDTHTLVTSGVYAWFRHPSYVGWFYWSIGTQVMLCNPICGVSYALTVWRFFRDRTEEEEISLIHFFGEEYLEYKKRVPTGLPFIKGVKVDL
inactive: [1] 0.059 | [2] -0.081 | [3] 0.015 | [4] -0.001 | [5] 0.214 | [6] -0.064 | [7] 0.122 | [8] -0.038 | [9] -0.206 | [10] -0.032

HRC (UniProt P23327)
inactive: [1] 0.012 | [2] -0.056 | [3] 0.042 | [4] -0.018 | [5] 0.005 | [6] 0.023 | [7] -0.021 | [8] -0.087 | [9] 0.041 | [10] 0.045

HNRNPH2 (UniProt P55795)
inactive: [1] 0.019 | [2] 0.17 | [3] 0.037 | [4] -0.028 | [5] 0.112 | [6] -0.031 | [7] -0.047 | [8] -0.016 | [9] -0.068 | [10] 0.024

HEXA (UniProt P06865)
Sequence of UniProt P06865 (P06865 whole entry, looked up): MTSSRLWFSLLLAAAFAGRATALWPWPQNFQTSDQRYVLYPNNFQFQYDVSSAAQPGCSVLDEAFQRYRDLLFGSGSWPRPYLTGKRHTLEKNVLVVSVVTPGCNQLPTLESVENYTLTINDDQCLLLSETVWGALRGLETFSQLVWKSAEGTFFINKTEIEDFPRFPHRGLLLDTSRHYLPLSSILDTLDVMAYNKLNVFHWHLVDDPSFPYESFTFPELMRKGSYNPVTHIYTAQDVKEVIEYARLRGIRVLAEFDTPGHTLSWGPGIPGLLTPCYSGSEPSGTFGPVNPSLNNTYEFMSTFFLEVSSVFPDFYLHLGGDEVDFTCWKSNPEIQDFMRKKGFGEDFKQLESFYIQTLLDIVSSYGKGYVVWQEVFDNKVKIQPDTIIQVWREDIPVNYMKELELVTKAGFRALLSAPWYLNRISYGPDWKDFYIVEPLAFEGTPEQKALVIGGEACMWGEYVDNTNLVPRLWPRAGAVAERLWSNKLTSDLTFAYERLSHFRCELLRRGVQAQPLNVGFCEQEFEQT
inactive: [1] 0.012 | [2] -0.012 | [3] 0.013 | [4] 0.007 | [5] 0.024 | [6] 0.004 | [7] -0.003 | [8] -0.023 | [9] 0.01 | [10] 0.007

FNTB (UniProt P49356)
inactive: [2] 0.028 | [3] 0.203 | [4] 0.028 | [5] 0.208 | [6] -0.024 | [7] 0.091 | [8] 0.107 | [9] 0.326 | [10] 0.065
active: [1] 0.488

HNRNPK isoform 2 (UniProt P61978)
inactive: [1] 0.042 | [2] 0.019 | [3] -0.003 | [4] 0 | [5] 0.058 | [6] -0.008 | [7] -0.013 | [8] -0.024 | [9] 0.011 | [10] 0.02

FHOD1 (UniProt Q9Y613)
inactive: [1] -0.002 | [2] -0.259 | [3] -0.337 | [4] -0.059 | [5] 0.059 | [6] 0.146 | [7] -0.034 | [8] -0.007

FANCI (UniProt Q9NVI1)
inactive: [1] 0.083 | [2] 0.026 | [3] 0.056 | [4] 0.062 | [5] 0.142 | [6] 0.008 | [7] 0.053 | [8] -0.019 | [9] -0.028 | [10] -0.006

HIC2 (UniProt Q96JB3)
Sequence of UniProt Q96JB3 (Q96JB3 whole entry, looked up): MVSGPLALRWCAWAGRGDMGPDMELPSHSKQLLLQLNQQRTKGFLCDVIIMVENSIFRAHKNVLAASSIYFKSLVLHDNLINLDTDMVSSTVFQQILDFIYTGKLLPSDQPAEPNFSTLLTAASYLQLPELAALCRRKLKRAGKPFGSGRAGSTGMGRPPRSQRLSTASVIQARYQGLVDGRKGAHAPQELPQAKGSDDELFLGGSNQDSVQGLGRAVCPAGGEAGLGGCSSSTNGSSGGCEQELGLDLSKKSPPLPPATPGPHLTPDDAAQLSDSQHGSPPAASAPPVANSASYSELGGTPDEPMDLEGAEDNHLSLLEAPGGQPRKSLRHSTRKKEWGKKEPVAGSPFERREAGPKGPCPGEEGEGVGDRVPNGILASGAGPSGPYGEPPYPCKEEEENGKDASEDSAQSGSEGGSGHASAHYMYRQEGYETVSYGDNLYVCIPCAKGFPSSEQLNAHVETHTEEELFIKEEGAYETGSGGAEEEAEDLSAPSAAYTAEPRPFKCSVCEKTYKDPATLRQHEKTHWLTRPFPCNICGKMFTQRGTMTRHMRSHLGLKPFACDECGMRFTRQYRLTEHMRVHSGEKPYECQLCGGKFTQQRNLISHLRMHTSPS
inactive: [1] 0.128 | [2] 0 | [3] -0.17 | [4] 0.028 | [5] -0.159 | [6] -0.08 | [7] 0.012 | [8] -0.266 | [9] -0.023 | [10] -0.09

GTF2E1 (UniProt P29083)
inactive: [1] 0.067 | [2] 0.145 | [3] 0.046 | [4] -0.002 | [5] 0.094 | [6] 0.007 | [7] 0.025 | [8] 0.039 | [9] -0.076 | [10] 0.017

FANCD2 isoform 1 (UniProt Q9BXW9)
inactive: [1] 0.077 | [2] 0.075 | [3] -0.003 | [4] 0.012 | [5] 0.145 | [6] 0.02 | [7] 0 | [8] -0.012 | [9] -0.008 | [10] 0.02
